Tests used:
Experiment in all cases: thermal shift delta Tm vs DMSO control; higher = stronger stabilization (binding)
Settings in all cases: 12.5 µM; protein concentration 2 µM
[1] = system: LOC_OS01G01410-cb001
Method in brief: (§1)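 Rice kinase domain constructs were expressed in E. coli, purified, and tested by differential scanning fluorimetry with compound added in DMSO. Each well of a 96-well plate held 19.5 μl of 2 μM kinase in 100 mM potassium phosphate pH 7.5, 150 mM NaCl, 10% glycerol and 5 × SYPRO Orange, and fluorescence was read from 25°C to 95°C at 0.05°C/s. The melting temperature shift is the mean of triplicates, taken against protein with DMSO alone after Boltzmann fitting.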

[2] = system: LOC_OS01G02750-cb003
Method in brief: as §1

[3] = system: LOC_OS01G10900-cb004
Method in brief: as §1

[4] = system: LOC_OS01G13800-cb001
Method in brief: as §1

[5] = system: LOC_OS01G14860-cb001
Method in brief: as §1

[6] = system: LOC_OS01G21960-cb002
Method in brief: as §1

[7] = system: LOC_OS01G39600-cb002
Method in brief: as §1

[8] = system: LOC_OS01G48390-cb002
Method in brief: as §1

[9] = system: LOC_OS01G51400-cb002
Method in brief: as §1

[10] = system: T1, LOC_OS01G52050-cb004
T1 sequence (whole entry): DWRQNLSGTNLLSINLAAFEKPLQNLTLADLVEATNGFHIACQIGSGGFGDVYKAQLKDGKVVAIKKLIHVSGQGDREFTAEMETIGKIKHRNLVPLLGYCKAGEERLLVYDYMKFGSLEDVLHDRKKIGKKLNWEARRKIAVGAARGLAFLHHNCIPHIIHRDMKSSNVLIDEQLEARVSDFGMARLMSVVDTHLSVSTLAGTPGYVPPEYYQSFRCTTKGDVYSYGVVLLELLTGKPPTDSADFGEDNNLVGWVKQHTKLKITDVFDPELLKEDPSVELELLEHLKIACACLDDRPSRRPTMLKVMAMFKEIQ
Method in brief: as §1

[11] = system: LOC_OS01G57100-cb003
Method in brief: as §1

[12] = system: LOC_OS01G60330-cb001
Method in brief: as §1

[13] = system: LOC_OS01G60700-cb002
Method in brief: as §1

[14] = system: LOC_OS01G63280-cb003
Method in brief: as §1

[15] = system: LOC_OS01G67340-cb003
Method in brief: as §1

[16] = system: LOC_OS01G70970-cb002
Method in brief: as §1

[17] = system: LOC_OS02G07810-cb001
Method in brief: as §1

[18] = system: LOC_OS02G08530-cb003
Method in brief: as §1

[19] = system: LOC_OS02G14120-cb001
Method in brief: as §1

[20] = system: LOC_OS02G17970-cb001
Method in brief: as §1

SMILES	thermal shift delta Tm [1] [°C]	thermal shift delta Tm [2] [°C]	thermal shift delta Tm [3] [°C]	thermal shift delta Tm [4] [°C]	thermal shift delta Tm [5] [°C]	thermal shift delta Tm [6] [°C]	thermal shift delta Tm [7] [°C]	thermal shift delta Tm [8] [°C]	thermal shift delta Tm [9] [°C]	thermal shift delta Tm [10] [°C]	thermal shift delta Tm [11] [°C]	thermal shift delta Tm [12] [°C]	thermal shift delta Tm [13] [°C]	thermal shift delta Tm [14] [°C]	thermal shift delta Tm [15] [°C]	thermal shift delta Tm [16] [°C]	thermal shift delta Tm [17] [°C]	thermal shift delta Tm [18] [°C]	thermal shift delta Tm [19] [°C]	thermal shift delta Tm [20] [°C]
COC(=O)c1ccc2c(c1)NC(=O)/C2=C(\Nc1ccc(N(C)C(=O)CN2CCN(C)CC2)cc1)c1ccccc1 [Nintedanib (BIBF 1120)]	2.25	-0.82	0.18	-0.11	1.18	0.47	1.74	1.19	0.18	1.07	0.08	1.75	0.96	-0.1	0.48	2.57	0.27	3.05	0.3	-0.36
CNC(=O)c1cccc(-c2ccc3c(N4CCOC[C@@H]4C)nc(N4CCOC[C@@H]4C)nc3n2)c1 [Vistusertib (AZD2014)]	0.53	0.19	0.09	0.05	-0.13	0.23	-0.58	0.24	0.26	-0.25	0.66	0.59	0.1	0.16	0.54	0.23	0.11	1.58	0	-0.08
O=C1c2c(O)cc(O)cc2OC(c2ccc(O)c(O)c2)C1O (stereo not given) [Taxifolin (Dihydroquercetin)]	0.87	0.83	0.4	0.01	0.34	0.61	0.19	0.17	0.11	0.49	1.27	0.28	0.38	0.25	0.07	0.29	0.09	0.73	0.32	0.67
COc1cccc(-n2c(=O)[nH]c3cc(Cl)n(-c4ccc(-c5cccc(OC)c5O)cc4)c3c2=O)c1	0.44	1.69	-0.02	0.72	0.13	0.8	-0.12	1.54	0.69	0.03	1.57	1.05	0.6	0.13	0.2	0.23	0.79	0.98	0.81	0.69
COc1cc2ncnc(Nc3ccc(O)c(Br)c3)c2cc1OC	1.47	-0.02	0.65	-0.02	0.9	0.93	-1.06	3	0.29	1.31	0.74	0.32	1.72	0.92	0.7	0.81	0.81	1.8	7.45	1.06
O=C1NC(=O)/C(=C/c2ccc3c(c2)OC(F)(F)O3)S1	0.72	0.45	0.16	0.44	0.39	1.11	0.17	0.77	0.53	0.79	2.63	0.63	1.33	0.41	0.47	0.52	1.34	0.96	-0.18	0.93
CCNC(=O)Nc1ccc(-c2nc3c(c(N4CCOC[C@@H]4C)n2)CCN(C2COC2)C3)cc1	0.46	0.52	0.25	0.66	0.02	0.43	-0.29	0.42	-0.02	0.23	1.02	0.52	0.42	0.65	0.16	0.23	0.04	0.71	-0.29	-0.11
O=C1NC(=O)/C(=C/c2cccc(C(F)(F)F)c2)S1	-0.06	0.14	0.2	0.24	0.12	0.28	-0.09	0.08	0.11	0.12	0.63	0.3	0.3	0.28	0.15	0.3	0.46	0.44	-0.36	0.43
CS(=O)(=O)c1cccc(CNc2nc(Nc3ccc4c(c3)CCC(=O)N4)ncc2C(F)(F)F)c1	3.58	3.6	1.39	-0.34	3.83	3.04	7.76	3.42	2.2	5.18	1.78	4.37	0.7	1.3	1.2	6.42	1.43	2.07	5.48	0.72
c1ccc(-c2[nH]ncc2-c2ccnc3ccccc23)nc1	0.44	0.87	0.58	0.69	0.36	0.76	0.33	0.11	0.03	0.61	0.37	-0.07	0.62	-0.05	0.51	-0.04	0.95	0.29	2.26	0.56
O=C(O)c1ccc2c(c1)nc(Nc1cccc(Cl)c1)c1ccncc12 [Silmitasertib (CX-4945)]	0.84	2.8	1.54	0.77	2.7	2.28	6.15	0.06	0.3	2.54	2.46	4.93	1.42	1.39	0.58	0.36	0.97	1.24	2.72	1.95
COc1ccc(Cl)cc1NC(=O)Nc1cc(C)nc2ccccc12	0.77	3.02	0.18	0.68	0.5	1.37	-1.53	5.48	1.15	1.3	1.28	1.01	0.92	0.87	0.83	0.66	1.12	0.89	0.14	0.65
CCN(CC)CCNC(=O)c1c(C)[nH]c(/C=C2\C(=O)Nc3ccc(F)cc32)c1C [Sunitinib]	3.95	1.72	0.25	-0.3	1.43	2.21	2.9	1.72	0.22	7.91	-0.24	9.23	0.91	0.49	4.15	6.85	0.37	4.95	7.49	0.22
CC(C)n1nc(-c2cc3cc(O)ccc3[nH]2)c2c(N)ncnc21 [Torkinib (PP242)]	0.97	0.22	0.64	0.08	0.52	0.37	-0.17	0.78	0.2	0.85	0.56	1.53	1.1	3.14	1.04	0.66	0.64	0.63	0.74	0.57
Nc1ncnc2c1c(-c1cnc3[nH]ccc3c1)nn2C1CCCC1	1.35	1.16	2.01	0.12	1.82	1.28	0.43	2.52	0.19	1.48	1.79	1.57	1.17	4.61	1.58	0.76	1.3	2.67	2.04	0.76
Nc1cccc(S(=O)(=O)N2CCCN(S(=O)(=O)c3ccc4c(c3)OCCO4)CC2)c1	0.49	1.98	0.15	0.22	0.23	0.8	-0.77	3.24	0.46	0.19	0.46	0.53	0.59	-0.02	0.27	0.17	0.54	0.32	0.21	0.7
O=c1nc(N2CCOCC2)oc2c(-c3cccc4c3sc3ccccc34)cccc12	0.12	-0.86	3.3	-0.44	0.6	0.45	-0.5	0.27	-0.4	1.17	1.63	-0.13	-0.9	-1.32	-1.09	-0.38	-1.31	0.23	0.11	-0.76
O=C(O)c1ccc(-c2c[nH]c3ncc(-c4ccccc4)cc23)cc1C1CCCC1	5.06	4.25	0.46	-0.9	5.49	1.3	14.5	-1.42	-0.58	10.5	1.09	-0.77	-3.79	2.57	4.86	6.62	0.4	4.81	10.7	-1.49
CCNc1nc(Nc2cc(F)c(C(=O)N3CCOCC3)cc2OC)ncc1C(F)(F)F	0.11	0.63	0.25	0.11	1.18	0.79	0.15	0.72	0.2	-0.2	0.61	1.21	0.71	0.15	0.32	0.73	-0.04	1.3	0.5	0.54
Cc1csc(-c2nnc(Nc3ccc(Oc4ncccc4-c4ccnc(N)n4)cc3)c3ccccc23)c1	1.65	0.49	0.46	0.28	0.97	1.99	1.72	1.04	0.22	1.54	2.43	-0.58	0.56	14	0.96	0.74	1.36	4.38	3.75	1.17
FC(F)(F)c1ccc(CNc2ccc(Cc3c[nH]c4ncc(Cl)cc34)cn2)cn1 [Pexidartinib (PLX3397)]	1.9	3.35	3.09	0.85	1.22	2.07	2.41	6.28	0.37	10.2	1.87	3.92	0.67	2.9	3.78	2.89	1.03	3.22	9.87	2.01
O=S(=O)(NCCNC/C=C/c1ccc(Br)cc1)c1cccc2cnccc12	0.28	0.92	3.17	0.66	0.58	1.16	0.27	1.8	0.23	0.48	1.34	0.45	0.98	0.58	-0.25	0.05	1.39	0.72	0.95	0.98
COc1cc2nccc(Oc3ccc(NC(=O)c4cn(C(C)C)c(=O)n(-c5ccc(F)cc5)c4=O)cc3F)c2cc1OC	0.17	1.65	-0.15	0.61	0.98	0.2	0.41	0.32	0.13	4.45	0.85	0.41	0.47	-0.09	0.68	0.8	-0.36	0.66	8.24	1.66
COc1cc(N2CCN(C)CC2)ccc1Nc1ncc2c(n1)N(C)c1ccccc1C(=O)N2	0.72	1.11	1.07	-0.23	0.43	0.53	0.75	0.41	0.22	-0.22	0.71	0.79	1.11	0.14	0.39	0.32	0.41	0.62	2.52	0.53
COc1ncc(-c2ccc3nccc(-c4ccnnc4)c3c2)cc1NS(=O)(=O)c1ccc(F)cc1F	1.94	1.21	0.23	0.27	1.9	1.2	3.65	0.45	0.55	1.09	2.01	0.36	1.17	0.66	1.24	0.34	1.43	0.74	0.78	1.75
CCn1cc(-c2ccnc3[nH]c(-c4cccc(CN(C)C)c4)cc23)c(-c2ccc(NC(=O)N(C)C)cc2)n1	0.68	2.48	1.01	0.47	2.81	0.73	0.91	1.28	0.51	0.87	1.51	0.61	1.18	2.91	0.66	0.18	0.49	1.02	6.39	1.01

Reference: the supplement of paper PMC9694430
